RecA splice inh: Mtb RecA intein splicing inhibition; P9WHJ3; cell-free RecA intein splicing, fluorescence; inhibition, % (test concentration not listed); hit rate 0.75% among 290,000; in the data active = inhibition above about 30%;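 also: 0% = vehicle wells and 100% = reference inhibitor control wells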
UGM FP inh: inhibitors of M. tuberculosis UDP-galactopyranose mutase. purified UGM, fluorescence polarization probe displacement. P9WIQ1. inhibition, % at 10 µM. hit rate 0.06% among 320,000; in the data active = inhibition above about 10%, passing the limit was not always enough
Rv3671c inh: inhibitors of M. tuberculosis serine protease Rv3671c; P9WHR9; inhibition, % at 5.96 µM; hit rate 0.048% among 320,000; in the data active = inhibition above about 38%;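 also: extracellular domain of Rv3671c used as enzyme; 0% = enzyme with DMSO and 100% = no enzyme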
Target sequence (P9WHR9 whole entry, looked up, the tested form may be a part): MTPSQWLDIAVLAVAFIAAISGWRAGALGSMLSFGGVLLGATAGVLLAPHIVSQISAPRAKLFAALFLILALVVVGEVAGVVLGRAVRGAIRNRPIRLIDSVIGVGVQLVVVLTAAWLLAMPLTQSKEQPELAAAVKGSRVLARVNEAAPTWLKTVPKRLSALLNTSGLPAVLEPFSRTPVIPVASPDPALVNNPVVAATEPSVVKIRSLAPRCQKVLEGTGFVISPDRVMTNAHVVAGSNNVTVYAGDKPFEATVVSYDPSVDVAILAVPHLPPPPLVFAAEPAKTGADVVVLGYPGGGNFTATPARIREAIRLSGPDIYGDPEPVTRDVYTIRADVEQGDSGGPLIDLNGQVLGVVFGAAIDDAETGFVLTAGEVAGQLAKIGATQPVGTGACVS
GDH-TPI counter: counter-screen for M. tuberculosis FBA inhibitors: GDH-TPI coupled enzymes. GDH-TPI coupled enzyme counterscreen, NADH absorbance. inhibition, % at 4.8 µM. hit rate 1.2% among 360,000; in the data active = inhibition above about 30%;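 also: 0% = DMSO wells and 100% = wells lacking the enzyme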
FBA Mtb inh: Mtb fructose-bisphosphate aldolase inhibition; P9WQA3; purified M. tuberculosis FBA, fluorescence read-out; inhibition, % at 1 µM; hit rate 2.3% among 360,000; in the data active = inhibition above about 27%;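 also: 0% = vehicle and 100% = reference inhibitor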
Mtb bLac sens: beta-lactam sensitization of Mtb H37Rv. inhibition, % at 25 µM. AID 434955. M. tuberculosis H37Rv growth with meropenem, percent inhibition. hit rate 0.27% among 330,000; call rule not given here;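 also: growth measured after seven days incubation then overnight dye step; 0% = bacteria only wells and 100% = bacteria with antibiotic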
The depositor's hits bear a star; i = inactive; ? = inconclusive; . = no result shown; + = active, no number. The list is not random: actives were taken first. Their share in the collection is about 4%.

SMILES | RecA splice inh | UGM FP inh | Rv3671c inh | GDH-TPI counter | FBA Mtb inh | Mtb bLac sens
COc1ccc2c(C)c(CC(=O)N3CCN(C(=O)C4COc5ccccc5O4)CC3)c(=O)oc2c1 (centres undefined) | 1 | -2 | 2 | 12 | 144* | 3
CCOC(=O)c1cc2c(=O)n3cccc(C)c3nc2n(CCOC)c1=NC(C)=O | . | -2 | 14 | 1 | + | -3
Cc1oc2c(CN3CCCCC3)c(O)ccc2c(=O)c1-c1ccc(Br)cc1 | -2 | 2 | 5 | 33* | 130* | 1
COc1ccc(Cn2nnnc2CN(Cc2cc3ccc(C)cc3[nH]c2=O)C2CCCC2)cc1 | 10 | 1 | -18 | 13 | 0 | -1
COc1ccccc1NC(=O)Cn1c2ccc(F)cc2c2nc3n(c(=O)c21)CCS3 | 0 | 0 | -14 | 18 | 9 | 1
COc1ccc(Cn2cnc3c4cc(F)ccc4n(C)c3c2=O)cc1 | -1 | 1 | -3 | 1 | 5 | -2
CCCCN1Cc2c(nc3cc(-c4ccco4)[nH]n3c2=O)C1=O | . | -2 | 17 | 6 | 143* | 34
N#C/C(=N\Nc1ccc(S(=O)(=O)N2CCCCCC2)cc1)C(N)=S | 9 | -3 | 2 | 2 | -25 | 3
COc1ccc(Nc2cc(C)nc3ccc(OC)cc23)cc1 | 4 | 2 | 3 | 34* | 2 | -3
Cn1c(SCc2cccc(Br)c2)nc2c1c(=O)[nH]c(=O)n2C | -2 | 0 | 8 | 7 | 0 | 2
Cc1cc(NCc2ccco2)nc2cc(O)ccc12 | -54 | 1 | 3 | 10 | 124* | -4
CCC(=O)Nc1cccc(-c2nc3ccccc3c(=O)o2)c1 | -1 | 0 | -2 | 9 | 5 | 36
COC(=O)C1=C(NC(=O)CCCCl)CCS1 | -9 | 1 | 3 | 10 | 1 | -2
O=C(O)c1ccc(/C=C2\SC(=S)N(Nc3ccccc3)C2=O)cc1 | -4 | 4 | -4 | 34* | -1 | 85
CC(c1nccs1)N(C)c1nc2nonc2nc1NC1CC1 (centres undefined) | -1 | 0 | -8 | 33* | -2 | -1
CCC(=O)/C=C1\Sc2ccc(OC)cc2N1CC | -7 | 3 | -1 | 31* | 0 | ?
O=C1c2ccccc2NC(c2ccccn2)N1c1ccc(Cl)cc1 (centres undefined) | -6 | -2 | 0 | -2 | 18 | -8
COc1ccc2[nH]c3c(c2c1)CCN1C(=O)N([C@@H](C)C(=O)NCC2CCCO2)C(=O)[C@]31C (some centres undefined) | 4 | 0 | -5 | 5 | 3 | -1
NS(=O)(=O)c1ccc(NC(=O)COC(=O)CSCc2ccc(F)cc2)cc1 | . | 2 | 0 | 10 | -2 | -7
NC(=O)c1ccc[n+](CC(=O)c2ccc(NC(=O)c3ccccc3)cc2)c1 | 3 | 0 | 2 | 13 | 1 | -3
CC1=NN(c2ccc(C(=O)O)cc2)C(=O)CC1 | -1 | -5 | 6 | 5 | -1 | -4
O=C1c2ccccc2-c2c1nc1c([n+]2[O-])CCCC1 | 37* | 2 | -2 | -6 | -1 | -2
COC(=O)C1C(c2ccc(N(C)C)cc2)C(C(=O)OC)S(=O)(=O)CS1(=O)=O (centres undefined) | 2 | -3 | 2 | -7 | -2 | -3
CN(C)CCCn1c(N)c(C#N)c2nc3ccccc3nc21 | i | 0 | -7 | 16 | 146* | 6
CSC1=N/C(=C/c2cccnc2)C(=O)N1Cc1ccccc1 | -8 | -3 | -4 | 32* | 9 | -13
SMILES | RecA splice inh | UGM FP inh | Rv3671c inh | GDH-TPI counter | FBA Mtb inh | Mtb bLac sens
COC(=O)c1ccc2c(CCO)c[nH]c2c1 | 0 | 1 | 8 | 17 | + | 9
O=C(Nc1cccnc1)c1cccc(-c2cc3ccccc3oc2=O)c1 | 0 | -5 | -4 | -2 | 3 | -2
CCOC(=O)C(=CNc1ccc(Oc2cccnc2)nc1)C(=O)OCC | -2 | 1 | 6 | 36* | -2 | 5
Cc1ccc2nc3c(cc(S(=O)(=O)c4ccccc4)c(=N)n3Cc3ccco3)c(=O)n2c1 | -90 | 2 | -9 | 5 | 121* | 11
CC(=O)OC1c2c(ccc3ccc(=O)oc23)OC(C)(C)C1OC(=O)CC(C)C (centres undefined) | -1 | 0 | -16 | 11 | 16 | 7
O=C(NCCCN1CCOCC1)C(=O)NCc1ccccc1 | -2 | 2 | -2 | -2 | 4 | -3
CCOc1ccc2c(C)c(Cl)c(=O)oc2c1 | 0 | 4 | 5 | 12 | + | -3
COC(=O)c1ccccc1NC(=O)/C=C/c1cc(OC)c(OC)c(OC)c1 | -2 | -1 | 0 | 36* | 3 | -5
CCOc1cc(/C=C2/C(=N)N3C=CSC3=NC2=O)ccc1OCCCOc1ccccc1C | -9 | 1 | -12 | 15 | 2 | 5
CCOc1ccc(CCNC(=O)COC(=O)Cn2cnc3ccccc3c2=O)cc1OCC | 0 | 1 | -11 | -12 | 0 | 2
CC1NC(=O)c2cc3ccccc3cc2-n2c1nc1ccc(F)cc1c2=O (centres undefined) | . | . | . | 11 | -2 | .
Cc1ccc(Oc2cc(-n3nc(C)cc3C)ncn2)cc1 | 1 | 1 | 4 | 4 | -3 | 8
COc1ccc(NC(=O)COC(=O)CC2CCCC2)cc1 | . | -1 | -3 | 8 | 0 | -2
CCOc1ccc(/C=N/NC(=S)Nc2c(C)cccc2C)cc1 | 0 | 0 | -9 | 32* | 2 | 2
CN(C)C(=S)Nc1ccc2ccccc2c1 | 0 | -2 | -2 | 7 | 2 | 1
CCC(=O)Nc1ccccc1C(=O)OCC(=O)c1cccc2ccccc12 | 10 | 2 | -15 | 13 | 0 | 11
CCCn1c(N/N=C\C=C\c2ccccc2)nc2c1c(=O)[nH]c(=O)n2C | -3 | 0 | 0 | 31* | -4 | 70
Cc1ccc(/C=N/NC(=O)c2nnn(-c3nonc3N)c2-c2ccccc2)o1 | -1 | 1 | -2 | 44* | -4 | 9
CC(NC(=O)c1ccc(=O)oc1)c1ccccc1 (centres undefined) | -2 | 2 | 8 | 59* | 0 | -7
CCc1cc(=O)oc2cc(C)cc(OCc3nn[nH]n3)c12 | -3 | 1 | -4 | 9 | 119* | -11
CCC(=O)Oc1ccc(C(=O)Nc2cccc(C(=O)c3ccccc3)c2)cc1 | 36* | 2 | -26 | -5 | 1 | -2
COc1ccc(NC2=CC(=O)CC(c3ccccc3)C2)cc1 (centres undefined) | 1 | 0 | 12 | 2 | 2 | -1
Cc1cccc(NC(=S)N/N=C/c2c[nH]c3ccccc23)c1 | 11 | -1 | 13 | 36* | 2 | 42
